Over roughly 33,000 sequences, “E-score (-0.5 to 0.5)” has its median near -0.016; the highest 2% begin near 0.3. What follows is part of a selection rich in the highest values, with near analogues and random picks from the rest.
Biological target: T1, Yer184c (UniProt P39961)
T1 sequence: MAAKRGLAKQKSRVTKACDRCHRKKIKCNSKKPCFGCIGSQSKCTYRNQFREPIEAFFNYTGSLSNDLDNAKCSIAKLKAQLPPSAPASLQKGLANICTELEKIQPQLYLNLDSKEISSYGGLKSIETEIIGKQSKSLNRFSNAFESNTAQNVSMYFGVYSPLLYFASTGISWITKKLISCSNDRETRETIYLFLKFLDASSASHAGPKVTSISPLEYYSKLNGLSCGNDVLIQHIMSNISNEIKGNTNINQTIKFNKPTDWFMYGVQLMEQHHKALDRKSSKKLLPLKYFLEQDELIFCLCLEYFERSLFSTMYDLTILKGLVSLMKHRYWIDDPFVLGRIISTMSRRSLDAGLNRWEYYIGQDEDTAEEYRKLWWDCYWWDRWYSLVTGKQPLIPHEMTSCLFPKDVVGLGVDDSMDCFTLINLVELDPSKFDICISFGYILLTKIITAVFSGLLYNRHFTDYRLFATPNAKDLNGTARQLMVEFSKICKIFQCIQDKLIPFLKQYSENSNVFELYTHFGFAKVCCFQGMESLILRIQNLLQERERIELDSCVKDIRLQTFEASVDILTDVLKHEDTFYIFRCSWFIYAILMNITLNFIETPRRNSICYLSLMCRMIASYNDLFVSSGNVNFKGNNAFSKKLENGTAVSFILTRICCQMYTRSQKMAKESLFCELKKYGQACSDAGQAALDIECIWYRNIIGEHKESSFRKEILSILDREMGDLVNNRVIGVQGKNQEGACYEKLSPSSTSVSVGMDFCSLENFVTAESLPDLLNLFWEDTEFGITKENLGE
Test: PBM E-score (8-mer binding enrichment) (E-score (-0.5 to 0.5)); higher = stronger / more preferred TF binding
Conditions: protein concentration: 100 nM; construct: GST-full length
How it was run: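 Each ungapped eight-base word and its reverse complement, pooled, received an E-score from the Universal PBM Analysis Suite. Underlying scans, normalised with masliner, recorded fluorescent anti-GST bound to GST-tagged yeast transcription factors. These were applied at about 100-200 nM to universal all-10-mer Agilent arrays double-stranded by primer extension.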

Sequence | PBM E-score
CGTCGGAA | 0.24
CCGGCCTA | 0.28
GCTTTTCC | 0.109
CACGGATA | 0.332
ATCTTCGG | 0.35
CATGGTGC | -0.169
ATCTCTTC | 0.0858
TATCCGCA | 0.293
GGGGTACA | -0.111
ATACTGCG | -0.0752
GTAGCTAA | -0.0505
AACCGAAA | 0.345
AAGGGCGA | -0.211
TCCCGGGA | 0.337
CGGAACTC | 0.202
GGTGTTCA | 0.0476
ACGGAAGA | 0.262
AGGAGCCG | 0.0636
GTGAATCA | -0.0703
GCCGGCAA | 0.424
GCCGGATA | 0.354
ACCCCGCG | -0.119

Sequence | PBM E-score
CATCGCAG | -0.28
ATCCCATC | -0.19
TCTGCGAA | -0.186
AGGCTCAC | -0.273
CGGTTGAA | 0.304
ATTCGGGC | 0.141
AGTCTCAG | -0.104
GTTGTACA | 0.277
CGGGAAGA | 0.315
CAGTAGAA | -0.069
AAGAAACC | 0.129
AGGCTCAG | -0.163
AGATTCCG | 0.338
AGGCCAAA | 0.0579
ACCGGAAG | 0.279
ACGGCTGA | 0.0623
CCCGAAAC | 0.0699
ATTTCCGG | 0.445
CTTGGTGA | -0.0525
GCGCCGGA | 0.355
AAATCAAA | 0.13
CTTCGGGA | 0.171

Sequence | PBM E-score
GGGCGACC | -0.167
ACCGCGGC | 0.344
CCTATACG | -0.267
TGTTAACA | 0.111
ATATTCCG | 0.38
TTCAAAAA | 0.228
ATAGAGAA | 0.103
CAACTCCG | 0.197
CAGGATAG | 0.0949
TCCCGGCA | 0.256
CAGCCGAA | 0.229
ACGCCGGG | 0.21
ACAGGCCC | -0.349
GGTGCAGA | -0.206
GTCGGCAA | 0.263
AAACTGTC | -0.133
AAGGTTGG | -0.24
AATTAAAA | 0.202
AGCGCCGA | 0.357
AAATTATT | 0.212
CCGTTCAA | 0.197
CCCGAAAA | 0.263

Sequence | PBM E-score
GATTTCGA | 0.042
CGCAGTGC | -0.204
CCGGCGGC | 0.291
TCGGTAAA | 0.296
AATTGCGC | 0.16
CCCTCATA | -0.288
GGCCGACA | 0.0888
CAAGGAAA | -0.0602
GGGGAACA | -0.17
ATTCGCGA | -0.0163
CACGTTCG | -0.203
AGAAATTC | 0.077
CGCGCACA | 0.112
TCGCGTCA | -0.0846
CAGCCGGC | 0.391
AACTCGGC | 0.273
ATCCGCGA | 0.105
AGCCGGAC | 0.339
ACGCCGTG | 0.0103
ATTCCGTG | 0.313

From the supplement of paper PMC3334620
